Results filed as inconclusive are left out. Active and inactive are the calls of the source. Calls follow the shape of the dose curve; as a rule, active = well fitted curve in the direction sought with a large enough effect; inconclusive = small, poorly fitted or top-dose-only effect, or another doubt; inactive = no such curve, though single readings can be large; an effect the other way counts as inactive or inconclusive.
Key:
[1] = molecular target: Rap guanine nucleotide exchange factor 3 (Homo sapiens) (UniProt O95398); test: Confirmatory qHTS for antagonist of cAMP-regulated guanine nucleotide exchange factor 3 (EPAC1) (AID 1645880); settings: EPAC1 Rap1B-BODIPY-GDP exchange, fluorescence; activity, negative = inhibition: at 115 µM (top of the series); also: nearly all actives have a fitted effect of over 55% in size; also: potency is read from the fitted curve at half-maximal effect;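 as to activity, negative = inhibition: plate controls were DMSO only for no effect and full effect of the ATA control for full effect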
Sequence of Rap guanine nucleotide exchange factor 3 (Homo sapiens) (O95398 whole entry, looked up): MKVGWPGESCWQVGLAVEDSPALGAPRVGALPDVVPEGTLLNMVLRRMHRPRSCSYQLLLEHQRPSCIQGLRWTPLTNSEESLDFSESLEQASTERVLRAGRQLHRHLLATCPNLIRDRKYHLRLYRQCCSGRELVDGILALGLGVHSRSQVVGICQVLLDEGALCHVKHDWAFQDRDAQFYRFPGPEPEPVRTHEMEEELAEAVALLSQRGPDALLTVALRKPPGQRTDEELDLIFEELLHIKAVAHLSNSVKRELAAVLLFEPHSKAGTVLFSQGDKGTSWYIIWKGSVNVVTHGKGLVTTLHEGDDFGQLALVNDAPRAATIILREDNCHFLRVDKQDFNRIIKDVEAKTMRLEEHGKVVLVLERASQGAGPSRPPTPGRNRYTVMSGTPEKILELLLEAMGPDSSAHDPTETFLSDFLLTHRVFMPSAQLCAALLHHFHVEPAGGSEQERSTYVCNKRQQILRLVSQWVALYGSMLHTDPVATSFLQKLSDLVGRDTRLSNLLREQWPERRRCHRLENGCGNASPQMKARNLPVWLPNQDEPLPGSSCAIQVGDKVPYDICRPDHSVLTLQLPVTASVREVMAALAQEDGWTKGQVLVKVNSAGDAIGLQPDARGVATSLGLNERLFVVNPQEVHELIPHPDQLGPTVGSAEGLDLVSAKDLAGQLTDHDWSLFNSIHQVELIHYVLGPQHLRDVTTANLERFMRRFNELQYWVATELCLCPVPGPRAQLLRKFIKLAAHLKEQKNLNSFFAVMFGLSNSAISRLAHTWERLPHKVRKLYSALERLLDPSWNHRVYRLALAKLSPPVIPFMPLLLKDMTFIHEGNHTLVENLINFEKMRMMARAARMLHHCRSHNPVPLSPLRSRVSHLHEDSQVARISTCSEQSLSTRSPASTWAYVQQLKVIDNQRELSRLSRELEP
How it was run: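 Nucleotide exchange uses 100 nM EPAC1, 250 nM RAP1B-BODIPY-GDP and 50 uM GDP, with compounds in a concentration-titration series. After 5 min at room temperature, fluorescence (480 nm ex/540 nm em) is read every 5 min for 30 min. Data are normalized to control ATA and DMSO.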

[2] = molecular target: Rap guanine nucleotide exchange factor 3 (Homo sapiens) (UniProt O95398); test: Confirmatory qHTS for agonist of cAMP-regulated guanine nucleotide exchange factor 3 (EPAC1) (AID 1645881); also: nearly all actives have a fitted effect of over 75% in size; also: potency is read from the fitted curve at half-maximal effect;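 as to activation: EPAC1 catalysed release of BODIPY-GDP from Rap1B seen as fluorescence loss; 100% = effect of cAMP agonist control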
[3] = molecular target: Rap guanine nucleotide exchange factor 4 (Homo sapiens) (UniProt Q8WZA2); test: Confirmatory qHTS for agonist of cAMP-regulated guanine nucleotide exchange factor 4 (EPAC2) (AID 1645884);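 also: nucleotide exchange releases bodipy-GDP from Rap1 and this lowers its fluorescence; nearly all actives have a fitted effect of over 65% in size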; also: potency is read from the fitted curve at half-maximal effect; as to activation: % is scaled to controls: 0 for no effect and ±100 for the full control effect
Sequence of Rap guanine nucleotide exchange factor 4 (Homo sapiens) (Q8WZA2 whole entry, looked up): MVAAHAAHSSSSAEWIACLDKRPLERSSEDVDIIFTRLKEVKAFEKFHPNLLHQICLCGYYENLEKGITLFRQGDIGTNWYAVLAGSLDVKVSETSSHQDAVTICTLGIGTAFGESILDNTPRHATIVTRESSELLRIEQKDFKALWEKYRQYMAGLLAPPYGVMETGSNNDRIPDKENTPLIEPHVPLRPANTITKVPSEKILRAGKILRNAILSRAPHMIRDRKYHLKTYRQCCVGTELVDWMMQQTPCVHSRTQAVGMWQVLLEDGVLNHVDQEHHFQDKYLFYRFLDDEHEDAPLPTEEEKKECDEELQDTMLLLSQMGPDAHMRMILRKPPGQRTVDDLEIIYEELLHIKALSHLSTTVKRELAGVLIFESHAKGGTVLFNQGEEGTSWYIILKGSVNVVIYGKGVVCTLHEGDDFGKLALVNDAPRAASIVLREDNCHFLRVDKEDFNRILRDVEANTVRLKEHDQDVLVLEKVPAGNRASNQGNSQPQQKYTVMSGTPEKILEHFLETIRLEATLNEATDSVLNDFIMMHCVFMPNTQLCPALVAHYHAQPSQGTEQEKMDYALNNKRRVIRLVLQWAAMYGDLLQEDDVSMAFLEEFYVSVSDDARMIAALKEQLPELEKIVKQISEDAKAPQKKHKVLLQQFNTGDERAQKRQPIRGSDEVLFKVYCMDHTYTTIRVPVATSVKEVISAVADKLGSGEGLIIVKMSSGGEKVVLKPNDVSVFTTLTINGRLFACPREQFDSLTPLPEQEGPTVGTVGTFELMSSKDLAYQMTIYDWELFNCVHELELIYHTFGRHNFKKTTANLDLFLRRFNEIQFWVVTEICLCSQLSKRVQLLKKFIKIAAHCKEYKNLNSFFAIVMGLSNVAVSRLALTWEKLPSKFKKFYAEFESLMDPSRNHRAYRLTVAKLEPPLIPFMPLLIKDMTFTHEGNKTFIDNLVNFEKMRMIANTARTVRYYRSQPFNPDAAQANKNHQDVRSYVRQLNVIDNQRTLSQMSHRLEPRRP

[4] = molecular target: Rap guanine nucleotide exchange factor 4 (Homo sapiens) (UniProt Q8WZA2); test: Confirmatory qHTS for antagonist of cAMP-regulated guanine nucleotide exchange factor 4 (EPAC2) (AID 1645885); also: nearly all actives have a fitted effect of over 25% in size; also: potency is read from the fitted curve at half-maximal effect
[5] = molecular target: Rap guanine nucleotide exchange factor 3 (Homo sapiens) (UniProt O95398); test: Counterscreen qHTS for agonist of cAMP-regulated guanine nucleotide exchange factor 3 (EPAC1) (AID 1645889); also: nearly all actives have a fitted effect of over 40% in size; also: potency is read from the fitted curve at half-maximal effect; as to activation: % of control where 0% means no effect
How it was run: (§1)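 Rap1B–BODIPY-GDP (250 nM) with 50 uM GDP; compounds pin-transferred to 9.74 nM–152 uM final (activator) or from 7.32 nM upwards (inhibitor). Fluorescence Ex/Em 480/540 nm read at 5 and 30 min, then after adding cAMP or buffer, at room temperature.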

[6] = molecular target: Tumor susceptibility gene 101 protein (Homo sapiens) (UniProt Q99816); test: qHTS Assay for Iinhibitors of HIV-1 Budding by Blocking the Interaction of PTAP/TSG101: Hit Validation (AID 651600); also: % is scaled to controls: 0 for no effect and ±100 for the full control effect; nearly all actives have a fitted effect of over 70% in size
Sequence of Tumor susceptibility gene 101 protein (Homo sapiens) (Q99816 whole entry, looked up, the tested form may be a part): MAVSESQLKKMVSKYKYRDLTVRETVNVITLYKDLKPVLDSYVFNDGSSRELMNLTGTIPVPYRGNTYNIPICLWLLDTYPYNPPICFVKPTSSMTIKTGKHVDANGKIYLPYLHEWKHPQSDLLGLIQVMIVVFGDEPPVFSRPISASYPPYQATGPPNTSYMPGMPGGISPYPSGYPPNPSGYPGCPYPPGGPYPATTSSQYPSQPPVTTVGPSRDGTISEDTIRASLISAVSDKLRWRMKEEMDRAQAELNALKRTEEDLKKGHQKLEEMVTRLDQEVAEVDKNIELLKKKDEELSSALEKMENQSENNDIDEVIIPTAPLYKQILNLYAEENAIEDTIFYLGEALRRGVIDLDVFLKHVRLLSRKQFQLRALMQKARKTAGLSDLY
How it was run: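 Fluorescence polarization binding assay: Tsg101 binding domain (10 uM final) pre-dispensed with compounds, then FITC-labeled PTAP-motif peptide (50 nM final) added; 20 min at r.t. in HEPES pH 7.5 buffer with NaCl, Tween 20, EDTA, TCEP.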

[7] = molecular target: Rap guanine nucleotide exchange factor 3 (Homo sapiens) (UniProt O95398); test: Counterscreen qHTS for antagonist of cAMP-regulated guanine nucleotide exchange factor 3 (EPAC1) (AID 1645888);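 also: fluorescence loss as bound BODIPY-GDP is released from Rap1B; % of control where 0% means no effect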
How it was run: as §1

Cc1csc(N=Nc2ccc(N(C)C)cc2)[n+]1[O-]
active: Potency [1] 67.5 µM | Potency [4] 37.9 µM
inactive: Potency [2] | Potency [3] | Potency [5]

CC(C)Cn1c(SC(C)C(=O)NCC2CCCO2)nc2ccc(Cl)cc2c1=O (stereo unspecified)
inactive: Potency [1] | Potency [2] | Potency [3] | Potency [5]
active: Potency [4] 5.36 µM

CC1CN(c2nc3ccccc3nc2C(C#N)C(=O)NCc2ccc3c(c2)OCO3)CC(C)O1 (stereo unspecified)
inactive: Potency [6] | Potency [1] | Potency [2] | Potency [3] | Potency [4] | Potency [7]

CCn1cc(SCC(=O)NCc2ccc3c(c2)OCO3)c2ccccc21
inactive: Potency [1] | Potency [2] | activation [3] 0% [at 17.1 µM, percent relative to cAMP agonist control] | Potency [4] | activation [5] 20.3% [at 30.8 µM]

C=CCN(CC=C)Cc1cc(=O)oc2cc(OC)c(Cl)cc12
inactive: Potency [1] | Potency [2] | activation [3] 3.78% [at 17.1 µM, percent relative to cAMP agonist control] | Potency [4] | activation [5] 20.9% [at 30.8 µM]

Cc1ccc(C)c(-n2c(CCC(=O)O)ccc2-c2ccc(Cl)cc2)c1
inactive: Potency [1] | Potency [2] | Potency [3] | Potency [4] | Potency [5]

COc1ccc(C(CC(=O)N2CCCC2)c2ccc(F)cc2)cc1 (stereo unspecified)
inactive: Potency [1] | Potency [2] | activation [3] 0% [at 17.1 µM, percent relative to cAMP agonist control] | Potency [4] | activation [5] 0.37% [at 30.8 µM]

Cc1cc(C)c(Nc2cc(S(=O)(=O)O)c(N)c3c2C(=O)c2ccccc2C3=O)c(C)c1
active: Potency [1] 30.1 µM | Potency [4] 75.7 µM
inactive: Potency [2] | Potency [3] | Potency [5]

Cc1ccc(-c2nnc(Nc3ccc4c(c3)nc(C)n4C)c3ccccc23)cc1
inactive: Potency [1] | Potency [2] | activation [3] 2.89% [at 17.1 µM, percent relative to cAMP agonist control] | Potency [4] | activation [5] 12% [at 30.8 µM]

Cc1ccc(C)c(NC(=O)COC(=O)COc2cccc3c2OC(C)(C)C3)c1
inactive: Potency [1] | Potency [2] | activation [3] -3.91% [at 17.1 µM, percent relative to cAMP agonist control] | Potency [4] | activation [5] 3.82% [at 30.8 µM]

O=[N+]([O-])c1ccc(N/N=C2/CCCCC2c2ccccn2)cc1 (stereo unspecified)
inactive: Potency [1] | Potency [2] | activation [3] 2.03% [at 17.1 µM, percent relative to cAMP agonist control] | Potency [4] | activation [5] -3.04% [at 30.8 µM]

CCC(Sc1nncn1C)C(=O)Nc1nnc(-c2ccc(Cl)cc2)s1 (stereo unspecified)
inactive: Potency [1] | Potency [2] | activation [3] 5.37% [at 17.1 µM, percent relative to cAMP agonist control] | Potency [4] | activation [5] -0.401% [at 30.8 µM]

CC(C)c1ccc(NC(=O)COC(=O)C2=COCCO2)cc1
inactive: Potency [1] | Potency [2] | activation [3] -5.53% [at 17.1 µM, percent relative to cAMP agonist control] | Potency [4] | activation [5] 17.9% [at 30.8 µM]

O=C1N/C(=N/NC(=O)c2cccc3ccccc23)S/C1=C\c1ccccc1OCc1ccccc1
active: Potency [1] 3.55 µM
inactive: Potency [2] | activation [3] 0.729% [at 17.1 µM, percent relative to cAMP agonist control] | Potency [4] | activation [5] 8.81% [at 30.8 µM]

COc1cccc(CNC(=O)COc2cc3c(c4oc(=O)cc(C)c24)CCC(C)(C)O3)c1
inactive: Potency [1] | Potency [2] | Potency [3] | Potency [4] | Potency [5]

Cn1c(N)c(C(=O)COC(=O)CCOc2ccc(C(C)(C)C)cc2)c(=O)n(C)c1=O
inactive: Potency [1] | Potency [2] | Potency [3] | Potency [4] | Potency [5]

COC(=O)CSc1ncnc2scc(-c3ccccc3)c12
inactive: Potency [1] | Potency [2] | activation [3] -0.952% [at 17.1 µM, percent relative to cAMP agonist control] | Potency [4] | activation [5] 5.38% [at 30.8 µM]

CCOc1cc(/C=C2/SC(=S)NC2=O)ccc1OC(=O)c1ccco1
inactive: Potency [2] | Potency [3] | Potency [5]
active: Potency [1] 37.9 µM | Potency [4] 16.9 µM

Cc1ccc(CNC(=O)c2ccc3c(c2)nc(C)n3-c2cccc(F)c2)cc1
inactive: Potency [1] | Potency [2] | Potency [3] | Potency [4] | Potency [5]

CCC(CC)C(=O)N1c2ccccc2C(C)(c2ccccc2)CC1(C)C (stereo unspecified)
inactive: Potency [1] | Potency [2] | Potency [3] | Potency [4] | Potency [5]

Cc1ccc(CNC(=O)c2c[nH]n3c(=O)c(Cc4ccc(F)cc4Cl)c(C)nc23)cc1
inactive: Potency [2] | Potency [3] | Potency [4] | Potency [5]
active: Potency [1] 67.5 µM

O=C(C1CC1)N1CCN(c2ccc([N+](=O)[O-])cc2-n2cccc2)CC1
inactive: Potency [1] | Potency [2] | activation [3] 4.17% [at 17.1 µM, percent relative to cAMP agonist control] | Potency [4] | activation [5] 6.18% [at 30.8 µM]

CCOc1ccc2oc(C(=O)N(C)CC(=O)Nc3ccc(OCC)c(OCC)c3)c(C)c2c1
inactive: Potency [1] | Potency [2] | Potency [3] | Potency [4] | Potency [5]

COc1cc(CCc2ccccc2)c(C(=O)O)c(O)c1C/C=C(/C)CCC=C(C)C
inactive: Potency [2] | Potency [3] | Potency [5]
active: Potency [1] 42.6 µM | Potency [4] 75.7 µM

COc1cc(NC(=O)c2cnc(N)s2)cc(C(=O)Nc2cccc(C(F)(F)F)c2)c1
inactive: Potency [2] | activation [3] 5.57% [at 17.1 µM, percent relative to cAMP agonist control] | Potency [4] | activation [5] 16.6% [at 30.8 µM]
active: Potency [1] 12.6 µM

CCN1CCN(C2=CC3=CC(=C(C#N)C#N)CCC3CC2)CC1 (stereo unspecified)
inactive: Potency [1]
active: Potency [2] 79.4 µM | Potency [3] 100 µM | Potency [4] 67.5 µM | Potency [5] 10 µM

CCOc1cc(/C=C(\C#N)C(=O)Nc2cccc(C(=O)O)c2)cc(Br)c1OC(=O)c1ccc(OC)cc1
active: Potency [1] 42.6 µM | Potency [4] 12 µM
inactive: Potency [2] | Potency [3] | Potency [5]

CCC(=O)NC(c1ccc(C)cc1)c1ccc2cccnc2c1O (stereo unspecified)
inactive: Potency [1] | Potency [2] | Potency [3] | Potency [5]
active: Potency [4] 5.36 µM

CCCCCn1c(CCNC(=O)c2cccc(C)c2)nc2ccccc21
inactive: Potency [1] | Potency [2] | Potency [3] | Potency [4] | Potency [5]

CC(C)(C)c1c(Cl)c(O)c(-c2ccccc2)c(=O)n1-c1ccccc1
active: Potency [1] 23.9 µM
inactive: Potency [2] | Potency [3] | Potency [4] | Potency [5]

COc1cc(OC)c(-c2c3cc(O)c(=O)cc-3oc3cc(O)c(O)cc23)cc1OC
inactive: Potency [1] | Potency [4]
active: Potency [2] 89.1 µM | Potency [3] 100 µM | Potency [5] 70.8 µM

CC1CC1c1ccc(/C=C(\C#N)C(=O)Nc2ccc(Cl)cc2)o1 (stereo unspecified)
inactive: Potency [1] | Potency [2] | Potency [3] | Potency [4] | Potency [5]

CCC(=O)N1c2ccc(S(=O)(=O)NCCc3ccc(C)cc3)cc2CC1C (stereo unspecified)
inactive: Potency [1] | Potency [2] | Potency [3] | Potency [4] | Potency [5]

Cn1cc([C@]2(O)C(=O)Nc3ccc(OC(F)(F)F)cc32)c2ccccc21
inactive: Potency [1] | Potency [2] | activation [3] 14.8% [at 17.1 µM, percent relative to cAMP agonist control] | Potency [4] | activation [5] 32.2% [at 30.8 µM]

CC(=O)c1cc(CC(=O)N2CCc3c([nH]c4ccccc34)C2c2ccccn2)cs1 (stereo unspecified)
inactive: Potency [1] | Potency [2] | Potency [3] | Potency [4] | Potency [5]

COc1ccc(-c2c(-c3ccccc3OC)oc3ccccc23)cn1
inactive: Potency [1] | Potency [2] | activation [3] 1.88% [at 17.1 µM, percent relative to cAMP agonist control] | Potency [4] | activation [5] 7.21% [at 30.8 µM]

O=C1NC(=S)S/C1=C\C=C\c1ccc([N+](=O)[O-])o1
active: Potency [1] 8.49 µM
inactive: Potency [2] | Potency [3] | Potency [4] | Potency [5]

CCC1=NN(C(=O)c2ccc(Br)cc2)C(O)(c2ccccc2)C1 (stereo unspecified)
inactive: Potency [1] | Potency [2] | activation [3] 2.89% [at 17.1 µM, percent relative to cAMP agonist control] | Potency [4] | activation [5] 19.8% [at 30.8 µM]

CCOC(=O)N1CCC2CC1c1cc(-c3cccc(OC)c3)ccc12 (stereo unspecified)
inactive: Potency [1] | Potency [2] | Potency [3] | Potency [4] | Potency [5]

COc1ccccc1CNC(=O)C1(C)CCN1Cc1ccc(OC(F)(F)F)cc1 (stereo unspecified)
inactive: Potency [2] | Potency [3] | Potency [5]
active: Potency [1] 67.5 µM | Potency [4] 53.6 µM

Cc1cc(OC(C)C(=O)NCc2ccccn2)c2c(C)c(Cc3ccccc3)c(=O)oc2c1 (stereo unspecified)
inactive: Potency [2] | Potency [3] | Potency [4] | Potency [5]
active: Potency [1] 47.8 µM

Cc1ccc(S(=O)(=O)N2[C@@H](c3ccccc3)C(C(=O)O)=CC[C@H]2c2ccc(C(C)C)cc2)cc1
active: Potency [1] 75.7 µM
inactive: Potency [2] | Potency [3] | Potency [4] | Potency [5]

Cc1cc(C)n(CCOc2ccc(Br)cc2)n1
inactive: Potency [1] | Potency [2] | activation [3] 1.04% [at 17.1 µM, percent relative to cAMP agonist control] | Potency [4] | activation [5] 4.02% [at 30.8 µM]

O=C1OC(c2ccccc2)Sc2ccccc21 (stereo unspecified)
inactive: Potency [1] | Potency [2] | activation [3] 4.47% [at 17.1 µM, percent relative to cAMP agonist control] | Potency [4] | activation [5] -3.76% [at 30.8 µM]

COc1cccc(C(=O)C(CCC#N)c2ccccc2)c1 (stereo unspecified)
inactive: Potency [1] | Potency [2] | Potency [3] | Potency [4] | Potency [5]

Cc1cc(/C=C2\SC(=S)NC2=O)cc(C)c1O
inactive: Potency [2] | Potency [3] | Potency [5]
active: Potency [1] 33.8 µM | Potency [4] 0.675 µM

CCCCn1c(CNC(=O)C23CC4CC(CC(C4)C2)C3)nnc1SCC(=O)Nc1ccc(F)cc1
inactive: Potency [1] | Potency [2] | Potency [3] | outcome [4] inactive [at 12.7 µM] | Potency [5]

CCOc1nc(C)cc(C)c1S(=O)(=O)c1cccc(Cl)c1
inactive: Potency [1] | Potency [2] | Potency [3] | Potency [5]
active: Potency [4] 19 µM
